Experimental data published in PubChem BioAssay AID1159580 (chemical genetic matrix, 2015).
Screen size: about 5,500 compounds; about 2,000 (36%) were called active. Another 18% or so got no clear call; they are omitted. Cut-off read from the data, not from the text of the source: active = normalized growth mostly below about 0.91 (no sharp cut-off); inconclusive = no clear call, values can overlap the other calls; inactive = mostly above about 0.92. Some of the results follow.

Assay: chemical genetic growth profiling, strain panel (AID 1159580);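 note: tested at 20 µM; growth read once vehicle control cultures reached saturation at 30 °C; 1 = growth at the plate median or of vehicle wells; lower values mean less growth of the strain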
Details: growth OD
[1] = S. cerevisiae deletion strains, locus YAL013W, strain DEP1, stronger effect = lower value
[2] = S. cerevisiae deletion strains, locus YBR229C, strain ROT2, stronger effect = lower value
[3] = S. cerevisiae deletion strains, locus YDL101C, strain DUN1, stronger effect = lower value
[4] = S. cerevisiae deletion strains, locus YDL134C, strain PPH21, stronger effect = lower value
[5] = S. cerevisiae deletion strains, locus YDR150W, strain NUM1, stronger effect = lower value
[6] = S. cerevisiae deletion strains, locus YEL061C, strain CIN8, stronger effect = lower value
[7] = S. cerevisiae deletion strains, locus YGR078C, strain PAC10, stronger effect = lower value
[8] = S. cerevisiae deletion strains, locus YHR030C, strain SLT2, stronger effect = lower value
[9] = S. cerevisiae deletion strains, locus YJR043C, strain POL32, stronger effect = lower value
[10] = S. cerevisiae deletion strains, locus YJR075W, strain HOC1, stronger effect = lower value
[11] = S. cerevisiae deletion strains, locus YLR039C, strain RIC1, stronger effect = lower value
[12] = S. cerevisiae deletion strains, locus YLR262C, strain YPT6, stronger effect = lower value
[13] = S. cerevisiae deletion strains, locus YMR263W, strain SAP30, stronger effect = lower value
[14] = S. cerevisiae deletion strains, locus YMR307W, strain GAS1, stronger effect = lower value
[15] = S. cerevisiae deletion strains, locus YNL153C, strain GIM3, stronger effect = lower value
[16] = S. cerevisiae deletion strains, locus YNL322C, strain KRE1, stronger effect = lower value
[17] = S. cerevisiae deletion strains, locus YOL006C, strain TOP1, stronger effect = lower value
[18] = S. cerevisiae deletion strains, locus YPL055C, strain LGE1, stronger effect = lower value
[19] = S. cerevisiae deletion strains, locus YPL241C, strain CIN2, stronger effect = lower value
[20] = S. cerevisiae strains, strain wild type, stronger effect = lower value
[21] = S. cerevisiae deletion strains, locus YHR087W, strain rtc3, stronger effect = lower value
[22] = S. cerevisiae deletion strains, locus YJL187C, strain SWE1, stronger effect = lower value
[23] = S. cerevisiae deletion strains, locus YLR058C, strain SHM2 (second series), stronger effect = lower value
[24] = S. cerevisiae deletion strains, locus YLR085C, strain ARP6, stronger effect = lower value
[25] = S. cerevisiae deletion strains, locus YML094W, strain GIM5, stronger effect = lower value
[26] = S. cerevisiae deletion strains, locus YMR219W, strain ESC1, stronger effect = lower value
[27] = S. cerevisiae deletion strains, locus YNL298W, strain CLA4 (second series), stronger effect = lower value
[28] = S. cerevisiae deletion strains, locus YNR030W, strain Alg12, stronger effect = lower value
[29] = S. cerevisiae deletion strains, locus YPR135W, strain CTF4, stronger effect = lower value

Measured: normalized growth

CN(C)CCC[C@@]1(c2ccc(F)cc2)OCc2cc(C#N)ccc21
inactive: [1] 1.02 | S. cerevisiae deletion strains, locus YBR021W, strain FUR4, stronger effect = lower value 1.02 | [2] 1.01 | S. cerevisiae deletion strains, locus YCL029C, strain bik1, stronger effect = lower value 1.02 | S. cerevisiae deletion strains, locus YDL035C, strain GPR1, stronger effect = lower value 1.02 | S. cerevisiae deletion strains, locus YDL074C, strain BRE1, stronger effect = lower value 1.02 | [3] 1.02 | [4] 1.01 | S. cerevisiae deletion strains, locus YDL185W, strain tfp1, stronger effect = lower value 1.03 | S. cerevisiae deletion strains, locus YDL192W, strain arf1, stronger effect = lower value 1.02 | S. cerevisiae deletion strains, locus YDR101C, strain arx1, stronger effect = lower value 1.02 | [5] 1.02 | S. cerevisiae deletion strains, locus YDR162C, strain NBP2, stronger effect = lower value 1.01 | S. cerevisiae deletion strains, locus YDR318W, strain mcm21, stronger effect = lower value 1.03 | S. cerevisiae deletion strains, locus YDR388W, stronger effect = lower value 1.02 | S. cerevisiae deletion strains, locus YDR502C, strain sam2, stronger effect = lower value 1.02 | [6] 1.01 | S. cerevisiae deletion strains, locus YER110C, stronger effect = lower value 1.03 | S. cerevisiae deletion strains, locus YER155C, strain BEM2, stronger effect = lower value 1.01 | S. cerevisiae deletion strains, locus YER167W, strain BCK2, stronger effect = lower value 1.02 | S. cerevisiae deletion strains, locus YGL078C, strain dbp3, stronger effect = lower value 1.03 | S. cerevisiae deletion strains, locus YGL086W, strain mad1, stronger effect = lower value 1.02 | S. cerevisiae deletion strains, locus YGL248W, strain PDE1, stronger effect = lower value 1.02 | [7] 1.03 | S. cerevisiae deletion strains, locus YGR135W, strain pre9, stronger effect = lower value 1.03 | S. cerevisiae deletion strains, locus YGR229C, strain SMI1, stronger effect = lower value 1.02 | S. cerevisiae deletion strains, locus YGR252W, strain gcn5, stronger effect = lower value 1.06 | [8] 1.01 | S. cerevisiae deletion strains, locus YHR079C, strain IRE1 (second series), stronger effect = lower value 1.02 | S. cerevisiae deletion strains, locus YHR094C, strain hxt1, stronger effect = lower value 1.02 | S. cerevisiae deletion strains, locus YHR129C, strain ARP1, stronger effect = lower value 1.01 | S. cerevisiae deletion strains, locus YHR200W, strain rpn10, stronger effect = lower value 1.02 | S. cerevisiae deletion strains, locus YIL066C, strain RNR3, stronger effect = lower value 1.03 | S. cerevisiae deletion strains, locus YIL073C, strain SPO22, stronger effect = lower value 1.06 | S. cerevisiae deletion strains, locus YIL125W, strain kgd1, stronger effect = lower value 1.02 | S. cerevisiae deletion strains, locus YIR030C, strain dcg1, stronger effect = lower value 1.02 | S. cerevisiae deletion strains, locus YJL095W, strain BCK1, stronger effect = lower value 1.02 | S. cerevisiae deletion strains, locus YJL134W, strain LCB3, stronger effect = lower value 1.03 | S. cerevisiae deletion strains, locus YJL168C, strain set2, stronger effect = lower value 1.02 | S. cerevisiae deletion strains, locus YJL187C, strain SWE1 (second series), stronger effect = lower value 1.02 | [9] 1.01 | [10] 1.01 | S. cerevisiae deletion strains, locus YKL009W, strain mrt4, stronger effect = lower value 1.03 | S. cerevisiae deletion strains, locus YKL068W, stronger effect = lower value 1.02 | S. cerevisiae deletion strains, locus YKL085W, strain MDH1 (second series), stronger effect = lower value 0.999 | S. cerevisiae deletion strains, locus YKL085W, strain MDH1, stronger effect = lower value 0.999 | S. cerevisiae deletion strains, locus YKL190W, strain CNB1, stronger effect = lower value 1.03 | S. cerevisiae deletion strains, locus YKR001C, strain vps1, stronger effect = lower value 1.03 | [11] 1.04 | S. cerevisiae deletion strains, locus YLR058C, strain SHM2, stronger effect = lower value 1.02 | S. cerevisiae deletion strains, locus YLR102C, strain apc9, stronger effect = lower value 1.02 | [12] 1.04 | S. cerevisiae deletion strains, locus YLR268W, strain sec22, stronger effect = lower value 1.01 | S. cerevisiae deletion strains, locus YLR330W, strain CHS5, stronger effect = lower value 1.01 | S. cerevisiae deletion strains, locus YLR342W, strain FKS1 (second series), stronger effect = lower value 1.03 | S. cerevisiae deletion strains, locus YLR371W, strain rom2, stronger effect = lower value 1.02 | S. cerevisiae deletion strains, locus YLR418C, strain cdc73, stronger effect = lower value 1 | S. cerevisiae deletion strains, locus YML016C, strain PPZ1, stronger effect = lower value 1.02 | S. cerevisiae deletion strains, locus YML032C, strain rad52, stronger effect = lower value 1.02 | S. cerevisiae deletion strains, locus YML124C, strain tub3, stronger effect = lower value 1.01 | S. cerevisiae deletion strains, locus YMR078C, strain ctf18, stronger effect = lower value 1.03 | S. cerevisiae deletion strains, locus YMR223W, strain ubp8, stronger effect = lower value 1.04 | [13] 1.02 | [14] 1.05 | S. cerevisiae deletion strains, locus YNL067W, strain RPL9B, stronger effect = lower value 1.02 | S. cerevisiae deletion strains, locus YNL128W, strain TEP1, stronger effect = lower value 1.02 | [15] 1.01 | S. cerevisiae deletion strains, locus YNL233W, strain BNI4, stronger effect = lower value 1.01 | S. cerevisiae deletion strains, locus YNL250W, strain rad50, stronger effect = lower value 1.03 | S. cerevisiae deletion strains, locus YNL271C, strain bni1, stronger effect = lower value 1.03 | S. cerevisiae deletion strains, locus YNL298W, strain CLA4, stronger effect = lower value 1.04 | S. cerevisiae deletion strains, locus YNL307C, strain MCK1, stronger effect = lower value 1.02 | [16] 1.01 | S. cerevisiae deletion strains, locus YNR052C, strain pop2, stronger effect = lower value 1.02 | [17] 1.05 | S. cerevisiae deletion strains, locus YOL012C, strain htz1 1.16 | S. cerevisiae deletion strains, locus YOL147C, strain pex11, stronger effect = lower value 1.02 | S. cerevisiae deletion strains, locus YOR061W, strain CKA2, stronger effect = lower value 1.02 | S. cerevisiae deletion strains, locus YOR069W, strain VPS5, stronger effect = lower value 1.01 | S. cerevisiae deletion strains, locus YOR136W, strain idh2, stronger effect = lower value 1.02 | S. cerevisiae deletion strains, locus YOR144C, strain elg1, stronger effect = lower value 1.02 | S. cerevisiae deletion strains, locus YOR184W, strain ser1, stronger effect = lower value 1.03 | S. cerevisiae deletion strains, locus YOR316C, strain cot1, stronger effect = lower value 1.02 | [18] 1.03 | [19] 1.01 | S. cerevisiae deletion strains, locus YPR119W, strain clb2, stronger effect = lower value 1.01 | S. cerevisiae deletion strains, locus YPR141C, strain kar3, stronger effect = lower value 1.03 | S. cerevisiae deletion strains, locus YPR163C, strain tif3, stronger effect = lower value 1.02 | S. cerevisiae deletion strains, locus YPR167C, strain met16, stronger effect = lower value 1.02 | S. cerevisiae deletion strains, strain wtn01, stronger effect = lower value 1.01 | [20] 1.02

CCCc1ccc(-c2nc(-c3ccc(C)cc3)no2)cc1
inactive: [1] 0.999 | [2] 0.994 | [3] 0.971 | [5] 1.01 | [6] 1.01 | [7] 0.973 | [8] 1 | [21] 0.984 | [22] 0.978 | [9] 0.991 | [10] 0.95 | [11] 1.09 | [23] 0.995 | [24] 1.02 | [12] 1.04 | [25] 0.988 | [26] 0.992 | [13] 0.994 | [14] 1.04 | [15] 0.965 | [27] 0.987 | [16] 0.989 | [28] 0.973 | [18] 0.975 | [19] 0.941 | [29] 1.06 | [20] 1.01

C/C(=N/O)c1ccc2c(c1)C(C)(C)CCC2(C)C
inactive: [1] 1.01 | [2] 0.987 | S. cerevisiae deletion strains, locus YCL061C, strain MRC1, stronger effect = lower value 0.964 | [3] 1.01 | [4] 0.99 | [5] 0.985 | [6] 0.995 | [7] 0.981 | [8] 0.984 | [21] 0.977 | [22] 0.976 | [9] 0.989 | [10] 0.954 | [11] 0.847 | [23] 0.985 | [24] 0.963 | [12] 0.939 | [25] 0.992 | [26] 0.991 | [13] 0.979 | [14] 0.92 | [15] 0.967 | [27] 0.962 | [16] 0.995 | [28] 0.958 | [18] 0.996 | [19] 0.953 | [29] 0.915

CCCc1ccc(/C(C)=N\O)cc1
inactive: [1] 0.939 | [3] 0.955 | [4] 0.965 | [5] 0.858 | [7] 0.93 | [8] 0.778 | [9] 0.949 | [12] 0.834 | [25] 0.947 | [13] 0.963 | [14] 1.18 | [15] 0.946 | [27] 0.94 | [28] 0.96 | [17] 0.945 | [18] 0.848 | [19] 0.949
active: [2] 0.921 | [6] 0.902 | [21] 0.909 | [22] 0.926 | [10] 0.816 | [11] 0.777 | [23] 0.92 | [24] 0.756 | [26] 0.932 | [16] 0.919 | [29] 0.518
